Laboratory results from PubChem BioAssay AID652048 (National Center for Advancing Translational Sciences (NCATS), 2013).
Out of some 410,000 compounds screened, about 2,400 (0.59%) were called active. The entries come from a sample that favours actives as a whole. Values without a mark were called inactive. Rule as the data show it: active = max activation above about 30%; inactive = the rest. *1 amine or outer side, *2 acyl side, *3 side chain or, on linkers, in order; H or OH if unused. Where a SMILES comes first, the peptide text is derived from it. Bridges are numbered along the chain shown (N, C = ends). [ ]: non-standard residue; d: D form. The star is where a group is joined. X2 = NC1=N[C@@H]([C@H](N[*:1])C(=O)[*:2])C[C@H](O)N1; ΔAla(Z-3-ureido) = NC(=O)N/C=C(\N)C(=O)O; β3hOrn = NCCC[C@H](N)CC(=O)*; Dap = NC[C@H](N)C(=O)O

target: D(3) dopamine receptor (Homo sapiens) (UniProt P35462); experiment: qHTS of D3 Dopamine Receptor Agonist: qHTS; settings: D3R DiscoveRx beta-arrestin cells, luminescence, 90 min; hits give high values; also: 0% is about no effect
How it was run: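 Agonist mode: compounds and dopamine controls were applied to plated cells for 90 min at 37 degrees C after an overnight attachment at 1500 cells/well. Luminescent read-out followed 30 - 60 minutes at room temperature with DiscoveRx detection reagent.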

Chain of D(3) dopamine receptor (Homo sapiens) (P35462 whole entry, looked up): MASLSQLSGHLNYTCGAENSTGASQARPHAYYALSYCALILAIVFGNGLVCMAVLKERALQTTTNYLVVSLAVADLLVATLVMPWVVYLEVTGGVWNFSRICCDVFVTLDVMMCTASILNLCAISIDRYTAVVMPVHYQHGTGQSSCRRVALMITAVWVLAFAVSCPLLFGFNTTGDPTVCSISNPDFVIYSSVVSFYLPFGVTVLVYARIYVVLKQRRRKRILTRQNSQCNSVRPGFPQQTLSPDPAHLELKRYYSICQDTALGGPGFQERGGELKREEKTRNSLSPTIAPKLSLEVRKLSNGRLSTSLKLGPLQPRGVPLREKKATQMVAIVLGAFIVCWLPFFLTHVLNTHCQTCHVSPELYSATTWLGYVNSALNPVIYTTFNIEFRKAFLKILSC

Compound	max activation
C#C[C@]1(O)CC[C@H]2[C@@H]3CCC4=C/C(=N/O)CC[C@@H]4[C@H]3CC[C@@]21CC	4.22%
Cc1ccc(N2C(=O)C(NC(=O)c3c(F)cccc3F)(C(F)(F)F)C3=C2CC(C)(C)CC3=O)cc1 (stereo not drawn)	-17.5%
O=C(CCn1ccc2cc(S(=O)(=O)N3CCCC3)ccc21)NCc1cccc(Cl)c1	-1.61%
CCc1ccc(S(=O)(=O)c2nnn3c2nc(N2CCN(CC)CC2)c2sccc23)cc1	5.12%
CCOC(=O)c1ccc(NC(=O)c2nc[nH]c2C(=O)NCc2ccccc2)cc1	56.5% (active)
COc1cc(SC#N)ccc1N=Cc1c(C)[nH]n(-c2ccc(C)cc2)c1=O	37.3% (active)
Cc1cc(C)cc(NC(=O)N(C)Cc2ccccc2)c1	-3.6%
COc1cc(C#Cc2ccc3cc(CCCO)oc(=O)c3c2)cc(OC)c1	41.1% (active)
CC(=O)O[C@H]1CC[C@@]2(C)C(=CC[C@@H]3[C@@H]2CC[C@]2(C)C(c4cccnc4)=CC[C@@H]32)C1	6.91%
O=C(CCc1cn(Cc2ccc(F)cc2)c2ccccc12)NC1CCCCC1	-6.69%
Cn1c(=O)c2c(nc(Br)n2CCSc2nc3ccccc3o2)n(C)c1=O	4.26%
CCOC(=O)c1cc(OC(=O)c2ccccc2Cl)n(-c2ccccc2)n1	-8.96%
C=CCc1ccc(OCC(O)CN2CCN(Cc3ccccc3)CC2)c(OC)c1 (stereo not drawn)	-9.27%
Cn1c(=O)c(=O)n(C)c2cc(S(=O)(=O)CCC(=O)N3CCCCC3)ccc21	-3.93%
CN(Cc1cccc2ncccc12)C(=O)CC1C(=O)NCCN1Cc1ccc(F)cc1 (stereo not drawn)	32.9% (active)
COC(=O)C1(S(=O)(=O)C2(C(=O)OC)CCCC2)CCCC1	31% (active)
NC(=O)C1CCN(C(=O)COc2ccc3c4c(c(=O)oc3c2)CCC4)CC1	-9.64%
COC(=O)[C@@H]1CC2=CC(=O)CC[C@]2(C)[C@@]23O[C@@H]2C[C@@]2(C)[C@@H](CC[C@@]24CCC(=O)O4)[C@H]13	3.79%
CC(C)c1ccc(OCC(O)CN2CCN(c3ccccn3)CC2)cc1 (stereo not drawn)	42.2% (active)
CC(C)C1C2=C(CC(C)(C)CC2=O)ON1c1ccccc1 (stereo not drawn)	-2.83%
Cc1ccccc1CSc1nc2c([nH]c3ccccc32)c(=O)n1C	-3.75%
CCOC(=O)N1CCN(Cc2nc3cc(NC(=O)CC)ccc3n2CC)CC1	-5.31%
CN(Cc1ccccc1)C(=O)c1cccc(C(=O)N(C)Cc2ccccc2)c1	115% (active)
CCN=C1S/C(=C\c2cc(Br)ccc2OCC(=O)OCC)C(=O)N1CC	5.26%
O=C(CCSCc1ccccc1F)N1CCN(c2ccc(Cl)cc2)CC1	57.2% (active)
CCOC(=O)c1cnc(SCc2nc(N)nc(Nc3ccc(OC)cc3)n2)nc1N	2.44%
Fc1ccc2[nH]c3c(N4CCSCC4)ncnc3c2c1	42.3% (active)

Compound	max activation
Cc1ccccc1OCC(=O)Nc1c(C(=O)Nc2ccccc2F)oc2ccccc12	-10.6%
COc1cccc2c1cc1c(=O)n(CC(=O)N3CCN(c4ccccc4)CC3)nc(C)n12	5.49%
O=C(Nc1ncccc1O)c1ccc(S(=O)(=O)N2CCCC2)cc1	1.73%
O=C(CN1CCN(c2ccccn2)CC1)NCc1cccs1	-2.33%
Cc1ccccc1Nc1nc(N)nc(COC(=O)CCC(=O)c2ccc(F)cc2)n1	2.22%
NCCC[C@H](N)CC(=O)N[C@H]1CNC(=O)[C@H]([C@H]2C[C@H](O)NC(N)=N2)NC(=O)/C(=C/NC(N)=O)NC(=O)[C@H](CO)NC(=O)[C@H](CO)NC1=O (β3hOrn-[Dap]SS[ΔAla(Z-3-ureido)][X2]; lactam 1-C)	4.66%
CC(CCc1ccc(O)cc1)NCc1ccc(Cl)cc1Cl (stereo not drawn)	91.1% (active)
NNc1nnc(Cc2ccncc2)c2ccccc12	4.9%
COc1cccc(CNC(=O)C2CCC(CNS(=O)(=O)c3cccs3)CC2)c1 (stereo not drawn)	2.62%
Cc1ccc(-c2nc(COC(=O)c3c(C)noc3C)cs2)cc1	32.5% (active)
Cc1ccccc1CNC(=O)c1cccc(NC(=O)c2nsc3ccccc23)c1	8.47%
CN(C)c1ccnc(Oc2ccc(F)cc2)c1C#N	2.14%
CS(=O)(=O)N1CCC(C(=O)N2CCN(c3ccccc3)CC2)CC1	6.05%
CCc1ccccc1NC(=O)CSc1nc(C)c(C(=O)Nc2ccccc2)c(-c2ccc(Cl)cc2)c1C#N	3.31%
CCN(CC)S(=O)(=O)c1ccc2c(c1)N(CC(=O)NCC(C)c1ccccc1)C(=O)CO2 (stereo not drawn)	-18.9%
CCn1cc(C(=O)N(C)Cc2ccccc2)c(=O)c2cc(S(=O)(=O)N3CCCCCC3)ccc21	3.05%
COc1ccc(CCNC(=O)COc2cc(C)cc3oc(=O)c(C)c(C)c23)cc1OC	42.4% (active)
COc1ccc(CCNC(=O)c2cc(=O)c3c(C)cc(C)cc3o2)cc1OC	21.9%
CC(C)(C)OC(=O)CNC(=O)c1[nH]cnc1C(=O)N[C@@H](CCCCN)C(=O)OC(C)(C)C	0%
COc1ccc(NC(=O)CSc2nc3ccccc3[nH]2)cc1	0.0768%
O=C(CSc1ncc(S(=O)(=O)c2ccc(Br)cc2)c(=O)[nH]1)Nc1ccc2c(c1)OCCO2	0.197%
CCCC(=O)Nc1ccc(NC(=O)c2sc3ccccc3c2Cl)cc1	-7.19%
Cc1ccc(OCCSc2nc(C)c(Cc3ccccc3)c(=O)[nH]2)cc1	4.35%
Cc1cc(C)cc(NS(=O)(=O)c2ccc(-c3cc(C)no3)s2)c1	-10.7%
COc1cccc(C(=O)Nc2c3c(nn2-c2cccc(C)c2C)CS(=O)(=O)C3)c1OC	-20.8%
O=C(NC1CCCCC1)c1ccc2c(c1)N(Cc1ccc(Cl)cc1)C(=O)c1ccccc1S2=O (stereo not drawn)	3.22%
